Reference: article PMC7819943, “Rice protein-binding microarrays: a tool to detect cis-acting elements near promoter regions in rice”
Over roughly 35,000 sequences, “fluorescence intensity (a.u.)” has its median near 10,000; the highest 2% begin near 52,000. This excerpt belongs to a sample that is enriched for the highest values.

Biological target: T1, OsWOX13 (Oryza sativa, UniProt Q5QMM3 1-267)
T1 sequence: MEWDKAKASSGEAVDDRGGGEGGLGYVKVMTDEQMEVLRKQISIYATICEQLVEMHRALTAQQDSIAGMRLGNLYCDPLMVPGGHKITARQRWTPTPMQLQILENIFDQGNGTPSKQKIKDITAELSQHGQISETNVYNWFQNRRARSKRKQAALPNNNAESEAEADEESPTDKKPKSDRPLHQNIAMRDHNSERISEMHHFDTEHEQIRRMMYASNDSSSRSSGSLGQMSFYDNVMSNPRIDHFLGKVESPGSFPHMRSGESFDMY
Experiment: protein-binding microarray (RPBM); PBS, 2% BSA, 51.3 ng/ul salmon testes DNA, 50 uM zinc acetate, 200 nM TF, 25 C, 1 h; high values mean tight binding
Settings: protein: recombinant; tags: N-terminal polyhistidine and DsRed monomer fusion (pET32a); label: CyDye5-dUTP incorporated in the synthesized complementary strand; 3' TTTTT single-stranded linker to array surface; dsDNA, one strand shown
Procedure, shortened: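 In PBS with 2% BSA, salmon testes DNA and 50 µM zinc acetate, 200 nM protein was incubated on a custom Agilent array at 25 °C for 1 h and then washed off. The array had been made double-stranded by primer extension with Cy5-dUTP and blocked with 2% BSA. The proteins were transcription factors fused N-terminally to polyhistidine and DsRed, expressed in E. coli BL21-CodonPlus and purified on Ni–NTA. The binding signal is per-feature fluorescence intensity (arbitrary units) from an Axon 4000B scanner.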

Sequence | binding signal
TTGCAAAACTGGCTTAATTGATTCCATATTTCCATTCCACCGGAGTCACCTAGTGCAG | 32200 fluorescence intensity (a.u.)
TAGATGATTGCACTAGATTTTGCTTTGTGTACTTATTGAACGGAGTCACCTAGTGCAG | 32900 fluorescence intensity (a.u.)
GTTTAATATTTATAATTAATTTTCAAACATCCGATGTGATCGGAGTCACCTAGTGCAG | 19000 fluorescence intensity (a.u.)
GCTTGATGACCAAGTATATATAAACATGTCAGTGATTATTCGGAGTCACCTAGTGCAG | 5670 fluorescence intensity (a.u.)
AGAAATTGTGTGATTTATTGTAGTGTGTAGAAATTTATAGCGGAGTCACCTAGTGCAG | 11700 fluorescence intensity (a.u.)
ACTATTAATGTGAACTGATATGATACATTTTAGAGCTAGCCGGAGTCACCTAGTGCAG | 6440 fluorescence intensity (a.u.)
TAGCTAATTCTTAATTAATTATACGCTAATGAATCACTTTCGGAGTCACCTAGTGCAG | 23900 fluorescence intensity (a.u.)
GTTTCGTCTCGTAATTTACACGCAATCTGTGTAATTAGTTCGGAGTCACCTAGTGCAG | 7230 fluorescence intensity (a.u.)
GTAGAGTAATTAAGTATATCCTTTTGTTCTAGTACATCGGCGGAGTCACCTAGTGCAG | 4870 fluorescence intensity (a.u.)
TAAAATTGCATGTGATCATTTTGTAAGCTAAACTTTTATTCGGAGTCACCTAGTGCAG | 11600 fluorescence intensity (a.u.)
ACTCAATCTTATTAACTTAAATTGAACTTGAACAAGAGAACGGAGTCACCTAGTGCAG | 22000 fluorescence intensity (a.u.)
CCCTCCATCCCCTCAGTCCACTCAATCACCACACCAGCCACGGAGTCACCTAGTGCAG | 3850 fluorescence intensity (a.u.)
CTCAGCCTGATTAATCGGAGATAATGAGTCTACGAATTTGCGGAGTCACCTAGTGCAG | 9790 fluorescence intensity (a.u.)
GAAATTAAACTAATATTTCGGCCCATCAAGGGCTCGCTTGCGGAGTCACCTAGTGCAG | 8580 fluorescence intensity (a.u.)
ACACAATTATGTCAAGTTCAATTCTCAAGTTTGAATTGGGCGGAGTCACCTAGTGCAG | 5050 fluorescence intensity (a.u.)
TTTGGATTGGGTTTGGTGGTTGGGTGGGAGGGAGGGAGCTCGGAGTCACCTAGTGCAG | 18700 fluorescence intensity (a.u.)
TATAAAATTATAGATAATATAACATGTTTGCATGATGTTTCGGAGTCACCTAGTGCAG | 5670 fluorescence intensity (a.u.)
TATTTTCAATTATAGGTCTAATTGTTTTATTTAGGTGATTCGGAGTCACCTAGTGCAG | 20500 fluorescence intensity (a.u.)
GCAATTTGATTTGGCCTGTATATTATTATGTGCAGGGTTCCGGAGTCACCTAGTGCAG | 13800 fluorescence intensity (a.u.)
GCAAATTGATAATTGAAACAGAATTCAGTCGTTTGTACAGCGGAGTCACCTAGTGCAG | 62700 fluorescence intensity (a.u.)
CAAAACAGACATAATCTTGTTGGACAGACGTAGCCATGAACGGAGTCACCTAGTGCAG | 12500 fluorescence intensity (a.u.)
GTTTGATTGGAGCAATGTCTCAATGGGTGAGAAGATGAGGCGGAGTCACCTAGTGCAG | 54300 fluorescence intensity (a.u.)
ATTTGCTAATGACGGATTAATTAGATTTAATAAATTCATCCGGAGTCACCTAGTGCAG | 39700 fluorescence intensity (a.u.)

Sequence | binding signal
TGGCCGGTGATTTACCGTACTAGTGATGTATGCGTGCAAACGGAGTCACCTAGTGCAG | 3650 fluorescence intensity (a.u.)
CCTAATAATTAATTAATGATGCACGAGGGATTATCCAACTCGGAGTCACCTAGTGCAG | 53200 fluorescence intensity (a.u.)
TTAATCACTGGTAATTATAGATTTATAGGTGATTAATCACCGGAGTCACCTAGTGCAG | 17900 fluorescence intensity (a.u.)
AACTAATTGTTTCTTCAGACTTCTTCAGAGCATTCTCCAGCGGAGTCACCTAGTGCAG | 36800 fluorescence intensity (a.u.)
CATAAATCATTTCTTTTGTTTTCAAACTAAGCATATTTGACGGAGTCACCTAGTGCAG | 4540 fluorescence intensity (a.u.)
TTTGGAAATTATCTATGAATTTACCTAGTTTCATCGTCCACGGAGTCACCTAGTGCAG | 4970 fluorescence intensity (a.u.)
ACAACCAACTGATTGAAGACGTCCACGTGCTTCCTAAGATCGGAGTCACCTAGTGCAG | 35200 fluorescence intensity (a.u.)
GTTAATTTTGTGAAATATGTTTGCTGGTTAGTGAATTGTACGGAGTCACCTAGTGCAG | 12400 fluorescence intensity (a.u.)
TGCTAATGGACTTATTACTTTTGCTTGCTTTAATTTTGCCCGGAGTCACCTAGTGCAG | 14600 fluorescence intensity (a.u.)
TGTGGCTAAATTTATCAATTGAATGGGCTAGAGGCACGCTCGGAGTCACCTAGTGCAG | 17400 fluorescence intensity (a.u.)
TAGTTTTGTAAATGATTGAAATTTTCTAGTGTTAAATAGGCGGAGTCACCTAGTGCAG | 34800 fluorescence intensity (a.u.)
TGTTTGATTATGTTCAATCATTGCAAATCATGTCATCTGTCGGAGTCACCTAGTGCAG | 45900 fluorescence intensity (a.u.)
CAAATTTAAATTTGAATTATATCCGATTTAAATTTGAATTCGGAGTCACCTAGTGCAG | 21800 fluorescence intensity (a.u.)
TGTGATTGAGGGAGTTAATTAGGACAAGTTAATAAGTGGCCGGAGTCACCTAGTGCAG | 64500 fluorescence intensity (a.u.)
TCAAATATGACTAAATTAGTAGTTAAGTAGTATGGGAGAACGGAGTCACCTAGTGCAG | 13400 fluorescence intensity (a.u.)
ATTTGTCTAGTACTCCTAATTGGTACATCGACGATCTGCGCGGAGTCACCTAGTGCAG | 6670 fluorescence intensity (a.u.)
GATTGATTTGATTGATTGCTTGATTGGTTAATTGGTTGATCGGAGTCACCTAGTGCAG | 51600 fluorescence intensity (a.u.)
ATAAAATTTTAAAATTTAAATTGTAGCCACAACTGATAAGCGGAGTCACCTAGTGCAG | 15500 fluorescence intensity (a.u.)
GGTGACAGTTTGGTTAGTGACAAATAGTTACATTCTCGTTCGGAGTCACCTAGTGCAG | 5070 fluorescence intensity (a.u.)
CTGTATATTGATTGATTGGTTATTCGCAAGAAACATGACTCGGAGTCACCTAGTGCAG | 65100 fluorescence intensity (a.u.)
AATAATTGAATATATTTTCATAATAAATGTGTGTTGAGTTCGGAGTCACCTAGTGCAG | 38400 fluorescence intensity (a.u.)
GCCAAATTGACAGAGTTACCTCGCTATATAAGGCTGCCCACGGAGTCACCTAGTGCAG | 57600 fluorescence intensity (a.u.)
